Measured values reported in PubChem BioAssay AID504451 (NMMLSC, 2011).
The campaign covered roughly 2,000 compounds. About 80 (4%) were called active.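 How the source made its calls: active means aptamer displacement above 40%, near three times the noise of non-fluorescent compounds, on plates passing quality checks; inactive means the rest.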 These entries were drawn from the full list.

Molecular target: Beta-adrenergic receptor kinase 1 (Homo sapiens) (UniProt P25098)
Test: RNA aptamer-GRK2 binding blockers – biochemical, cherry pick 1, bead flow cytometry, confirmation (AID 504451);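 further: negative values mostly reflect intrinsic compound fluorescence rather than true enhancement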
Conditions: bead-bound GRK2, FAM-aptamer displacement, at 10 µM, hits give high values

Beta-adrenergic receptor kinase 1 (Homo sapiens), sequence (P25098 whole entry, looked up): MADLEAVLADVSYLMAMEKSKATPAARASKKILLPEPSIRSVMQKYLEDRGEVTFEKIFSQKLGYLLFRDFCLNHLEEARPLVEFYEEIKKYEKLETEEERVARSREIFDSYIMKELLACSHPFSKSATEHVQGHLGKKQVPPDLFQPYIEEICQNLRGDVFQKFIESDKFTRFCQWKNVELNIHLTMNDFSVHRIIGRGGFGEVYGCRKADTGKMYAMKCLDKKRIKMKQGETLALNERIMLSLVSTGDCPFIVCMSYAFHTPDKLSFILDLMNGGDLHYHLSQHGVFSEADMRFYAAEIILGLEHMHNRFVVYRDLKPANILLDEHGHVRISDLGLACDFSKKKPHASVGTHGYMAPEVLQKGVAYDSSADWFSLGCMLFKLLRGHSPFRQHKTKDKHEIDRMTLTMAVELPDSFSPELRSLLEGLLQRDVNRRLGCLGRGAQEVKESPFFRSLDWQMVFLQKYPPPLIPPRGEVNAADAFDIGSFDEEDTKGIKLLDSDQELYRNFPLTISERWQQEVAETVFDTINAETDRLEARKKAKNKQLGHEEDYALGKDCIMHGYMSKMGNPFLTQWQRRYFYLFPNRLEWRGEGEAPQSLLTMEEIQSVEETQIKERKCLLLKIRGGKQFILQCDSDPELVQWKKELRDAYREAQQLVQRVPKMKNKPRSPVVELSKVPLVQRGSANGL

| SMILES | aptamer displacement |
| --- | --- |
| Nc1ccc2nc3c(=O)[nH]c(=S)[nH]c3nc2c1 | 33% (inactive) |
| CCN1/C(=C\c2ccc3ccccc3[n+]2CC)Sc2cc(C)ccc21 | 75.6% (active) |
| CCCc1nc2ccccc2c(=O)n1NC(=O)c1c(O)c2ccccc2[nH]c1=O | -0.69% (inactive) |
| C=C(C)C(=O)Nc1cccc(C2=NOC3(C2)C[C@H](C(N)=O)N(C(=O)C(c2ccccc2)c2ccccc2)C3)c1 (stereo partly specified) | 80.5% (active) |
| COC(=O)N/N=C/c1ccc(/C=N/NC(=O)OC)cc1 | -0.84% (inactive) |
| COc1cc(C(=O)NCc2ccc3c(c2)cc(C)n3C)cc(OC)c1OC | 0.16% (inactive) |
| COc1ccc(Nc2nc(-c3cccnc3)nc3ccccc23)cn1 | 4.02% (inactive) |
| CCOc1ccccc1C(=O)NCc1ccco1 | -1.88% (inactive) |
| CCC(=C/c1sc2ccc3ccccc3c2[n+]1C)/C=C1\Sc2ccc3ccccc3c2N1C | 101% (active) |
| Cc1nc(C(=O)NCc2ccccc2)sc1C1(C)CC(c2cccnc2)=NO1 (stereo unspecified) | -1.29% (inactive) |
| COc1ccccc1NC(=O)CSc1nc2sc3c(c2c(=O)n1-c1ccccc1)CCN(C)C3 | 1.27% (inactive) |
| CCOCCCNC(=O)C(NC(=O)CNC(=O)c1ccccc1)c1ccc(OC)cc1 (stereo unspecified) | -2.56% (inactive) |
| O=C(c1ccc(Cl)cc1)c1ccc(OCC(O)CN2CCCCC2)cc1 (stereo unspecified) | -0.78% (inactive) |
| Cc1ccccc1CN1CCN(CC(=O)NCc2ccccn2)C1=O | 0.03% (inactive) |
| O=C(NCc1ccccc1)c1cccc(NC(=O)C2CCCCC2)c1 | 0.14% (inactive) |
| CCCCn1nc(C(=O)OCC(=O)Nc2sccc2C(N)=O)c2ccccc2c1=O | -3.95% (inactive) |
| O=C(O)c1ccc2c(c1)C(=O)N(c1ccc(/C=C/C(=O)c3ccccc3)cc1)C2=O | 0.79% (inactive) |
| Cc1cc(C(=O)NC2CCN(Cc3ccccc3)CC2)n[nH]1 | -6.63% (inactive) |
| CNS(=O)(=O)c1cccc(C(=O)NCC2CCCCC2)c1 | 3.13% (inactive) |
| O=C(c1cnn(-c2ccc(Cl)cc2)c1)c1ccccc1O | 0.64% (inactive) |
| CC(=O)c1ccc(OCC(O)CN2CCN(S(=O)(=O)c3cccc(Br)c3)CC2)cc1 (stereo unspecified) | -3.98% (inactive) |
